Experimental data reported in the supplement of paper PMC6658780.
Counter-ions that a name gives are not always drawn. ± gives the standard deviation of the averaged measurements.

Test system: Escherichia coli ATCC BAA-2469
Experiment: percent growth inhibition of drug alone vs DMSO control; higher = more growth inhibition
Details: antibiotic (0.125x MIC): none (0.1% DMSO); 7 µM
Description: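 Prestwick drugs tested at 20 uM and 7 uM with an antibiotic at 0.125x MIC (16 mg/L when MIC >128 mg/L) against E. coli ATCC BAA-2469 (NDM-1) in CAMHB, 384-well plates, duplicate runs. Percent growth inhibition was computed from OD600 (24 h minus 0 h) relative to DMSO wells. Drug + DMSO-only wells are also given. […]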

Compound	percent growth inhibition of drug alone
Cc1c(N(C)C)c(=O)n(-c2ccccc2)n1C [Amidopyrine]	0.00227 ± 1.1%
N=C(NCCCCCCNC(=N)NC(=N)Nc1ccc(Cl)cc1)NC(=N)Nc1ccc(Cl)cc1 [Chlorhexidine]	103 ± 2.7%
C[C@H]1[C@H](NC(=O)/C(=N\OC(C)(C)C(=O)O)c2csc(N)n2)C(=O)N1S(=O)(=O)O [Aztreonam]	13.2 ± 14%
OC(CCN1CCCC1)(c1ccccc1)C1CCCCC1 (configuration not stated) [Procyclidine hydrochloride]	3.3 ± 1.6%
OCCN1CCN(CCCN2c3ccccc3Sc3ccc(C(F)(F)F)cc32)CC1 [Fluphenazine dihydrochloride]	1.91 ± 1.5%
O=C1NCCN1c1ncc([N+](=O)[O-])s1 [Niridazole]	19.9 ± 7.6%
Cc1cc(N)c2ccccc2[n+]1CCCCCCCCCC[n+]1c(C)cc(N)c2ccccc21 [Dequalinium dichloride]	2.01 ± 0.53%
CCCCCCCCCCCCCCCC[N+](C)(C)CCN(Cc1ccc(OC)cc1)c1ncccn1 [Thonzonium bromide]	3.7 ± 4.2%
C#C[C@]1(O)CC[C@H]2[C@@H]3CCC4=C(CCC(=O)C4)[C@H]3CC[C@@]21C [Norethynodrel]	0.455 ± 0.56%
Nc1nc(F)nc2c1ncn2[C@@H]1O[C@H](CO)[C@@H](O)[C@@H]1O [Fludarabine]	23 ± 20%
O=c1[nH]c(=O)n([C@H]2C[C@H](O)[C@@H](CO)O2)cc1C(F)(F)F [Trifluridine]	4.84 ± 4.7%

Same assay, conditions: antibiotic (0.125x MIC): none (0.1% DMSO); 20 µM

Compound	percent growth inhibition of drug alone
Cc1c(N(C)C)c(=O)n(-c2ccccc2)n1C [Amidopyrine]	-1.02 ± 2.5%
N=C(NCCCCCCNC(=N)NC(=N)Nc1ccc(Cl)cc1)NC(=N)Nc1ccc(Cl)cc1 [Chlorhexidine]	106 ± 2.6%
O=C1OCCN1/N=C/c1ccc([N+](=O)[O-])o1 [Furazolidone]	115 ± 13%
OC(CCN1CCCC1)(c1ccccc1)C1CCCCC1 (configuration not stated) [Procyclidine hydrochloride]	-0.85 ± 5%
OCCN1CCN(CCCN2c3ccccc3Sc3ccc(C(F)(F)F)cc32)CC1 [Fluphenazine dihydrochloride]	3.64 ± 1.5%
Cc1cc(N)c2ccccc2[n+]1CCCCCCCCCC[n+]1c(C)cc(N)c2ccccc21 [Dequalinium dichloride]	12.5 ± 11%
C#C[C@]1(O)CC[C@H]2[C@@H]3CCC4=C(CCC(=O)C4)[C@H]3CC[C@@]21C [Norethynodrel]	5.02 ± 3.1%
CO[C@H]1/C=C/O[C@@]2(C)Oc3c(C)c(O)c4c(O)c(c(/C=N/N5CCN(C6CCCC6)CC5)c(O)c4c3C2=O)NC(=O)/C(C)=C\C=C\[C@H](C)[C@H](O)[C@@H](C)[C@@H](O)[C@@H](C)[C@H](OC(C)=O)[C@@H]1C [Rifapentine]	112 ± 10%
Nc1nc(F)nc2c1ncn2[C@@H]1O[C@H](CO)[C@@H](O)[C@@H]1O [Fludarabine]	59.1 ± 4.9%
O=c1[nH]c(=O)n([C@H]2C[C@H](O)[C@@H](CO)O2)cc1C(F)(F)F [Trifluridine]	11.3 ± 6.5%
CO[C@H]1/C=C/O[C@@]2(C)Oc3c(C)c(O)c4c(O)c(c5c(nc6cc(C)ccn65)c4c3C2=O)NC(=O)/C(C)=C\C=C\[C@H](C)[C@H](O)[C@@H](C)[C@@H](O)[C@@H](C)[C@H](OC(C)=O)[C@@H]1C [Rifaximin]	102 ± 7.8%
